This is a sample that favours compounds with a hit; in the whole collection about 3.5% have one here.
mHTT CaM bind – disrupts binding of mutant huntingtin to calmodulin; P42858; AlphaScreen His-mHTT/GST-CaM binding, luminescence; inhibition, % at 15 µM; 190,000 compounds, 3.6% hits; AID 1671202;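 further: 0% = both proteins with DMSO and 100% = one protein alone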
Pf apPOL inh – Pf-apPOL DNA polymerase inhibition; Recombinant Pf-apPOL, molecular beacon fluorescence, 1.5 h; inhibition, % at 10 µM; 210,000 compounds, 0.25% hits
The depositor's hits bear a star; i = inactive; . = no result shown; ! = not confirmed by another sample. No stated cut-off is given here; in the data, active means inhibition above about 50%; inactive means the rest.

SMILES	mHTT CaM bind	Pf apPOL inh
CCC1C=CC=CCC(C)C(O)C(C)(O)C(=O)C(C)C(O)C(C)C(=O)C(C)C(O)C(C)C=CC(=O)OC2C(C)C(CC1)OC1(CCC(C)C(CC(C)O)O1)C2C (stereo not drawn)	.	-8.1
Ic1ccc2c(c1)C1C=CCC1C(c1cccnc1)N2 (stereo not drawn)	97.0*	-3.0
Cc1ccc(-c2nc3ccccc3c(=O)n2-c2cccnc2)cc1	1.7	-8.5
CCC12CN3CC(CC)(CN(C1)C3c1ccccn1)C2O (stereo not drawn)	100.0*	-14.4
COc1ccc(-n2cnc3cc(C(=O)N4CCC5(CC4)OCCO5)ccc32)cc1	6.0	-2.1
CCn1cc(C(=O)Nc2ccc(C)cc2)c2cccnc21	10.9	-14.5
Cc1ccc(C=C2Oc3cc(OC(=O)N(C)C)ccc3C2=O)cc1	-4.6	-2.6
Cc1cccc(CC(=O)N2CCCN(C3CCN(Cc4ccc(F)cc4)C3=O)CC2)c1 (stereo not drawn)	86.2*	1.4
CC(c1c(O)c2ccccc2oc1=O)c1c(O)c2ccccc2oc1=O	5.0	0.7
O=[P@@]1(Oc2ccccc2)C[C@@H](O)[C@@H](O)[C@H](COCc2ccccc2)O1	-11.9	-3.4
COc1ccc(N2CCN(Cc3ccc(Cl)cc3)CC2)cc1	34.5	-5.5
CSc1ccccc1NC(=O)c1cccn(Cc2ccc(C(F)(F)F)cc2)c1=O	-5.4	-6.3
O=c1oc2ccccc2c(O)c1C(c1cccnc1)c1c(O)c2ccccc2oc1=O	6.7	-3.5
Cc1ccc(CC2C(=O)N(C)C(=O)N(C)C2=O)s1	6.8	-6.1
Cc1cc2oc(=O)cc(CN3CC4CC(C3)c3cccc(=O)n3C4)c2cc1Cl (stereo not drawn)	2.9	-1.2
COc1ccc(-n2c(/C=C/c3ccc(O)c(OC)c3)nc3ccccc3c2=O)cc1	10.1	-3.8
Cc1nc(C(=O)NCc2ccccc2)c(C)n1C1CCN(C)CC1	2.2	1.0
O=C(O)CCCCC[n+]1cc(N=C([O-])Nc2ccccc2)on1	-5.0	1.4
COc1cc(Br)cc(/C=C/[N+](=O)[O-])c1O	71.9*	-0.8
CN(C)C(CN)c1cn(C)c2ccccc12 (stereo not drawn)	69.4*	-0.1
S=C(SSC(=S)N1CCCCC1)N1CCCCC1	51.2*	.
O=C(NC(Oc1ccccc1Cl)C(Cl)(Cl)Cl)c1ccco1 (stereo not drawn)	1.0	4.3
C#CC1(O)CCC2C3CC=C4CC(OC(C)=O)CCC4(C)C3CCC21C (stereo not drawn)	7.0	.
COc1ccc(OC)c(C(c2c(O)c3ccccc3oc2=O)c2c(O)c3ccccc3oc2=O)c1	55.0*	-21.4
NCCc1c[nH]c2ccccc12	.	4.3
SMILES	mHTT CaM bind	Pf apPOL inh
COc1cccc(-n2c(/C=C/c3ccc(O)c(O)c3)nc3ccccc3c2=O)c1	69.6*	-4.2
Nc1cc(Br)ccc1O	2.2	.
CC12CCC3C(CC=C4CC(O)CCC43C)C1C/C(=C\c1cccs1)C2=O (stereo not drawn)	20.0	-0.9
CC1N=C(c2ccccc2)c2ccccc2N(CC(=O)Nc2ccc(F)cc2Cl)C1=O (stereo not drawn)	5.0	-18.9
COc1ccc(-c2coc3cc(OC(=O)N(C)C)ccc3c2=O)cc1OC	-1.0	-3.1
O=c1oc2ccccc2c(O)c1C(c1ccccc1[N+](=O)[O-])c1c(O)c2ccccc2oc1=O	24.0	-4.8
Nc1cc2nc3ccccc3nc2cc1N	19.1	.
CC1N=C(c2ccccc2)c2ccccc2N(CC(=O)Nc2cccc(Cl)c2)C1=O (stereo not drawn)	22.0	-11.2
Cc1cccc(N2CCN(CCc3ccccc3)CC2)c1C	100.2*	-2.2
CN1C(=O)C(=Cc2cccc(OCc3ccccc3Cl)c2)C(=O)N(C)C1=O	-24.0	-1.0
CN(C)C(=O)Oc1ccc2c(c1)OC(=Cc1cc(Br)cc3c1OCOC3)C2=O	-0.7	-6.9
Cc1ccc(NC(=O)CN2C(=O)C(C)N=C(c3ccccc3)c3ccccc32)cc1Cl (stereo not drawn)	52.0*	-21.2
CC12CN3CC(C)(CN(C1)C3c1ccncc1)C2=O (stereo not drawn)	2.0	-4.7
Cc1cccc(-n2c(/C=C/c3cccnc3)nc3ccccc3c2=O)c1	100.2*	-9.2
COc1ccc(OC(NC(=O)Cc2ccccc2)C(Cl)(Cl)Cl)cc1 (stereo not drawn)	-15.0	-0.5
CN(C)c1ccc(CN2CC=C(c3ccc(F)cc3)CC2)cc1	51.7*	3.0
COc1ccc(OC)c(NP(=O)(Oc2ccccc2)Oc2ccccc2)c1	74.0*	0.1
COc1ccc(N=Cc2cc3c(cc2O)OC(N)=C(C#N)C3c2ccco2)cc1 (stereo not drawn)	71.0*	-3.3
Nc1cc(C2CCNCC2)no1	-5.4	-1.3
CCCn1cc(C(=O)NCCN2CCOCC2)c2cccnc21	-3.0	0.6
CC1N=C(c2ccccc2)c2ccccc2N(CC(=O)Nc2ccc(F)c(Cl)c2)C1=O (stereo not drawn)	66.0*	-19.2
O=C1C2CCCN2C(c2ccncc2)N1c1ccc(Cl)c(Cl)c1 (stereo not drawn)	85.3*	0.4
O=[N+]([O-])c1cc[n+]([O-])c2ccccc12	-5.4	.
COc1ccc(Cl)cc1NC(=O)C1c2ccccc2C(=O)N2CCCCC12 (stereo not drawn)	2.0	-4.6
c1cnc2nc(N3CCNCC3)oc2c1	-2.8	.
SMILES	mHTT CaM bind	Pf apPOL inh
Cc1ccc(NC2=NCC(C)S2)cc1C (stereo not drawn)	-5.8	.
Cc1ccccc1CC(=O)N1CCN(Cc2noc3ccccc23)CC1	-5.9	6.1
Fc1ccc2c(C3CCNCC3)noc2c1	-2.6	.
COc1cccc(C=C2Oc3cc(OC(=O)N(C)C)ccc3C2=O)c1	10.6	-0.5
CCOc1ccc(/C=C/[N+](=O)[O-])cc1	18.8	-1.0
O=c1c2ccccc2nc(C[n+]2ccccc2)n1-c1ccccc1	-6.0	4.6
CCc1ccc(NC(=O)c2cn(CC)c3ncccc23)cc1	17.4	-17.4
Nc1cc2nc3ccccc3nc2cc1O	100.3*	0.1
O=C1C2CCCN2C(c2cccnc2)N1c1ccc(Cl)c(Cl)c1 (stereo not drawn)	21.3	-2.2
Cc1nn(C(C)(C)C)c(C)c1C=NOC(=O)Nc1cccc(C(F)(F)F)c1	.	-2.6
COc1ccc(N2C=C(C#N)S(=O)(=O)c3ccc(C)cc32)cc1	-7.2	1.2
CN1C2CCC1CC(N=Cc1ccccc1)C2 (stereo not drawn)	.	-5.6
CC(C)C/C(=N\O)c1cn(C)c2ccccc12	i	.
CN(C)C(=O)Oc1ccc2c(c1)OC(=CC=Cc1ccccc1)C2=O	59.0*!	-4.0
CC1=Nc2ccccc2C1=Cc1c(O)[nH]c(=O)[nH]c1=O	54.0*	-49.6
Cc1ccc(N2CCN(CCc3ccccc3)CC2)cc1	14.9	-2.9
Fc1nc(N2CCNCC2)c(F)c(Sc2ccc(Cl)cc2)c1F	96.3*	.
O=C(O)C1Cc2cc(C(F)(F)F)ccc2N2CCCCC12 (stereo not drawn)	50.4*	2.6
CCOc1cc(/C=C/[N+](=O)[O-])cc(Br)c1O	78.2*	-14.6
CCOc1ccc2c(c1)OC(=Cc1ccc(OC(=O)N(C)C)c(OC)c1)C2=O	1.6	-11.8
Cc1ccc(-c2c(C(=O)O)nnn2Cc2cccc(F)c2)cc1	5.0	-0.3
CN1C(=O)C(=Cc2cccn2-c2ccc(S(N)(=O)=O)cc2)C(=O)N(C)C1=O	7.0	-2.6
O=C(c1ccccc1OCc1ccccc1)C1C(c2ccc(Cl)cc2)N1C1CCCCC1 (stereo not drawn)	.	-4.9
O=C(Cc1ccccc1Cl)N1CCN(Cc2nc3ccccc3[nH]2)CC1	-2.3	-11.1
S=C(S)N1CCCCC1	.	1.2
Cc1cccc(-n2c(-c3cccnc3)nc3ccccc3c2=O)c1	100.0*	-9.7
CC1CCC2(O)C3(C)CC4(O)OC2(C1O)C1(O)C3(O)C(OC(=O)c2ccc[nH]2)C(O)(C(C)C)C41C (stereo not drawn)	.	-6.2

Source: PubChem BioAssay (University of Kansas High Throughput Screening Laboratory)
